According to PubChem BioAssay AID2057 (The Scripps Research Institute Molecular Screening Center, 2009):
The campaign covered roughly 320,000 compounds. About 2,100 (0.66%) were called active. Many of the other results were omitted from the sample, so actives are more common in it than they were. A number with no mark means an inactive call.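 How the source made its calls: active means inhibition above the mean inhibition of all tested compounds plus 3 SD, set per campaign (cut at about 40% in these data); inactive means the rest.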

Molecular target: Induced myeloid leukemia cell differentiation protein Mcl-1 (Homo sapiens) (UniProt Q07820)
Experiment: MCL1-BIM peptide interaction disruptors – biochemical, fluorescence polarization, primary screen (AID 2057);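 further: 0% = DMSO wells and 100% = unlabeled Bim-BH3 peptide control; higher means more loss of mP so more displacement of Bim peptide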
Details: GST-MCL1 / FITC-Bim-BH3 fluorescence polarization; at 10.9 µM; stronger effect = higher value

Chain of Induced myeloid leukemia cell differentiation protein Mcl-1 (Homo sapiens) (Q07820 whole entry, looked up): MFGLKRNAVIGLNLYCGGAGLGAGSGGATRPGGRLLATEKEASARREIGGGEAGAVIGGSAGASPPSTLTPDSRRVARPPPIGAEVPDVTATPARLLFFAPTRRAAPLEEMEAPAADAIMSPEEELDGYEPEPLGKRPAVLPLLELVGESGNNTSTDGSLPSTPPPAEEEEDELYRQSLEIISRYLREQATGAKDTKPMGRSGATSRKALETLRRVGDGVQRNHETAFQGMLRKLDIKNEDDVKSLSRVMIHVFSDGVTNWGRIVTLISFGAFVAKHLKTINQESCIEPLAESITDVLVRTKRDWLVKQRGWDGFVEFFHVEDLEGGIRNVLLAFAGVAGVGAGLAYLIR

In order of rising inhibition:
1. Cc1c(C)c(C)c2[nH]c(=S)[nH]c2c1C  -26%
2. COc1ccccc1C(=O)NCCC(=O)NC(C)CCc1ccccc1 (stereo not given)  -13.4%
3. O=C(CNC(=O)c1ccc(F)cc1)c1ccccc1  -5.56%
4. Cc1cc(C)c(-c2csc(NC(=O)CCCc3nc4ccccc4c(=O)[nH]3)n2)c(C)c1  -5.51%
5. O=C(CNC(=O)c1ccccc1F)c1ccc(Br)cc1  -5.03%
6. Cn1c(Nc2ccccc2)cc(=O)n(C)c1=O  -3.95%
7. CCNC(=O)CC1C(=O)N(c2ccc(OC)cc2)C(=S)N1CCc1ccncc1 (stereo not given)  -3.91%
8. O=C(CSc1ccccc1)Nc1cccc(S(=O)(=O)N2CCCCC2)c1  -3.17%
9. CCCCn1c(N)c(N(CCOC)C(=O)c2sc3ccccc3c2Cl)c(=O)[nH]c1=O  -3.09%
10. O=[N+]([O-])c1ccc(F)cc1Oc1nc(-c2cccnc2)nc2ccccc12  -2.6%
11. CCOc1ccc(N2CC(C(=O)NCCN3C(=O)S/C(=C\c4cccnc4)C3=O)CC2=O)cc1 (stereo not given)  -2.41%
12. CCOc1ccccc1NC(=O)C1CCCN(S(=O)(=O)c2ccccc2)C1 (stereo not given)  -2.29%
13. COc1cc(SC)ccc1C(=O)Nc1cc(C)ccn1  0.12%
14. COc1ccccc1N1CCN(C(=O)c2cc(=O)c3cc(C)cc(C)c3o2)CC1  0.82%
15. O=C1c2ccccc2C(=O)N1CCC(O)C[N+](=O)[O-] (stereo not given)  0.99%
16. COC(=O)c1sc(=S)n(-c2ccc(Cl)cc2)c1C  1.56%
17. CCN(CC)C(=O)Oc1ccc(Br)cc1C(=O)Nc1ccc(F)c(Cl)c1  1.92%
18. COc1ccc(NC(=O)C(=O)NCC(c2ccco2)N2CCc3ccccc3C2)cc1 (stereo not given)  2.73%
19. Cc1cccc(-c2nc(Nc3ccc(O)cc3)c3ccccc3n2)c1  3.74%
20. O=C(O)c1cc(S(=O)(=O)N2CCCCCC2)c(Cl)cc1Cl  4.06%
21. CCOC(=O)C1CCN(C(=O)Nc2ccc(C)c(Cl)c2)CC1  4.72%
22. COc1ccc(CN2C(=O)C(C)S/C2=N/N=C/c2ccco2)cc1 (stereo not given)  4.92%
23. COc1ccc(-c2ccc(OC(=O)NC3CCS(=O)(=O)C3)cc2)cc1 (stereo not given)  5.93%
24. Cc1ccnc(NC(=O)CNC(=O)c2ccccc2)c1  6.08%
25. COC(=O)CCCCCN1C(=O)NC(c2ccc(-c3ccccc3)cc2)C(C(=O)OCc2ccccc2)=C1C (stereo not given)  6.48%
26. CCc1ccc(-c2cc(C)no2)cc1S(=O)(=O)NCCc1ccc(S(N)(=O)=O)cc1  7.69%
27. CCOC(=O)c1c(N)sc(C(C)=O)c1C  12.2%
28. O=C(C/C(=N\NC(=O)c1ccccc1Br)C(F)(F)F)c1cccs1  12.5%
29. COc1ccc(CCNC(=O)CSCc2ccc(Br)cc2)cc1OC  13.2%
30. CCCOc1ccc(C2c3c(oc4cc(C)c(C)cc4c3=O)C(=O)N2CCCN2CCOCC2)cc1 (stereo not given)  14.2%
31. COc1ccccc1N1CC(C(=O)NCCN2C(=O)S/C(=C\c3cccnc3)C2=O)CC1=O (stereo not given)  14.4%
32. COC(=O)CCCC1=CC2=CC(=O)C(C)(OC(=O)c3cccs3)C(=O)C2=CN1CC(C)C (stereo not given)  14.8%
33. COC(=O)CCCC1=CC2=CC(=O)C(C)(OC(=O)c3cccs3)C(=O)C2=CN1CC1CC1 (stereo not given)  17.1%
34. CN(C)[C@@H]1C(=O)C(C(N)=O)=C(O)[C@@]2(O)C(=O)C3=C(O)c4c(O)ccc(Cl)c4[C@@H](O)[C@H]3C[C@@H]12  31.5%
35. COc1ccc(C2=CC(c3cccc(OC)c3)n3nnnc3N2)cc1 (stereo not given)  37.5%

With `COc1ccc(Nc2nc(-c3cccnc3)nc3ccccc23)cn1` the inhibition was 128% (active).
With `Cc1ccnc(NC(=O)c2ccoc2C)c1` the inhibition was 42.1% (active).
For `Cc1cc2oc3ccc(NCCC4CCCN4C)cc3c(=O)c2cc1C` (stereo not given), the inhibition was 41.8% (active).
For `C=C1c2c(Cl)ccc(O)c2C(O)=C2C(=O)[C@]3(O)C(O)=C(C(N)=O)C(=O)[C@@H](N(C)C)[C@@H]3[C@@H](O)C12` (stereo not given in full), the inhibition was 87.2% (active).
In the case of `O=C(C[n+]1cc(Br)cc2ccccc21)c1ccc(F)cc1`, the inhibition was 63.3% (active).
`COCCOC(=O)c1sc(=S)n(CCOC)c1N` was tested, and the inhibition was 105% (active).
With `O=c1ccc2c(-c3ccccc3S(=O)(=O)O)c3ccc(O)c(O)c3oc-2c1O` the inhibition was 88.1% (active).
`COC/C=C/C1=CC2=CC(=O)C(C)(OC(=O)CCC(=O)OC)C(=O)C2=CO1` (stereo not given) was tested, and the inhibition was 64.3% (active).
For `O=c1[nH]c(=S)[nH]c2[nH]c(=S)[nH]c12`, the inhibition was 92.7% (active).
For `COc1ccc(N2CC(C(=O)NCCN3C(=O)S/C(=C\c4cccnc4)C3=O)CC2=O)c(OC)c1` (stereo not given), the inhibition was 166% (active).
